# Rows were chosen to be rich in hits. Some 4% of all compounds tested hit in one or more screens of this group.
# NR3A LBD binder: modulates the human NR3A ligand-binding domain. Tm shift relative to glycine control, % at 25 µM. NR3A LBD differential scanning fluorimetry, Tm shift; 0% = protein alone, 100% = glycine-bound protein. 340,000 compounds, 2.5% hits;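 active = melting temperature shift of at least 10% of the positive control shift, at one fixed dose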
# aDG glyco up: alpha-DG glycosylation activation | 360,000 compounds, 0.22% hits | AID 624168 | activation, % at 10 µM | Pro5-aDG cells, alpha-DG glycosylation AlphaScreen (IIH6); 0% Pro5, 100% B10-LARGE cell signal;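 active = activation of at least 8% versus controls, or a plate z-score of at least 8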;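 also: Pro5 are CHO cells carrying HIG-tagged alpha-DG that lacks glycosylation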
# ADAM10 inh: ADAM10 inhibition, QFRET primary screen. inhibition, % at 7 µM. recombinant ADAM10, EDANS/DABCYL FRET peptide cleavage, 3 h. 370,000 compounds, 0.62% hits;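 active = inhibition above a per-campaign cutoff equal to the mean of compounds falling between control-based bounds plus 3 SD, cut at about 20% in these data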;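 also: 0% = DMSO wells while the 100% control is not disclosed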
# Target sequence (O14672 214-748 limits assumed): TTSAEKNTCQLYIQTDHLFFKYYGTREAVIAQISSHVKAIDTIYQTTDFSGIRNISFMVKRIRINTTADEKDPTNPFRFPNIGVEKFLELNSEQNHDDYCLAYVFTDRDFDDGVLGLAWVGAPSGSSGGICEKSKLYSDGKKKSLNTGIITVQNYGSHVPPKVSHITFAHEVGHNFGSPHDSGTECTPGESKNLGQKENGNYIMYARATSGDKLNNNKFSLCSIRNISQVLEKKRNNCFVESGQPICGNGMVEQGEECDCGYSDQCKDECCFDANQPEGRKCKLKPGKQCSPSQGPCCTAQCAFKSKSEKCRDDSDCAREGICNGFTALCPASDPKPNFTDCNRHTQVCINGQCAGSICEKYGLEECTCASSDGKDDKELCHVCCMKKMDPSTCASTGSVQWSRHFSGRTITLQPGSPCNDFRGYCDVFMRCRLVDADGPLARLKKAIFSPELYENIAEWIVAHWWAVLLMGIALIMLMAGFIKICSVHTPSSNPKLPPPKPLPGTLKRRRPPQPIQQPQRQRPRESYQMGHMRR
# FAS-TE inh: inhibitors of human fatty acid synthase thioesterase domain | inhibition, % at 15 µM | recombinant FAS-TE, OMFH fluorogenic substrate, fluorescence endpoint | P49327 | 360,000 compounds, 0.67% hits | AID 602261;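 active = compounds whose normalised, plate-corrected inhibition of enzyme fluorescence in the single-dose primary screen is 50% or more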;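 also: 0% = DMSO with enzyme and 100% = substrate without enzyme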
# ADAM17 inh: inhibitors of human ADAM17. recombinant ADAM17, EDANS/DABCYL FRET peptide cleavage. P78536. 370,000 compounds, 0.83% hits. inhibition, % at 6.95 µM. AID 720648;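 active = inhibition above the mean of compounds lying between control limits plus 3 SD, set per campaign, cut at about 8.5% in these data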;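 also: 0% = DMSO-only wells as the low control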
# The depositor's hits bear a star; i = inactive; / = no result given.
SMILES,NR3A LBD binder,aDG glyco up,ADAM10 inh,FAS-TE inh,ADAM17 inh
O=C(Nc1ccc(Br)cc1)c1ccc2ncsc2c1,26.5*,0.1,-13.2,10.0,-7.0
O=C(Nc1ccc(NS(=O)(=O)c2ccc([N+](=O)[O-])cc2)cc1)c1ccco1,-11.2,0.1,5.0,13.7,-3.0
O=C(Nc1ccc2c(c1)OCO2)Nc1ccc(Cl)cc1Cl,34.2*,-0.1,2.7,-3.6,-0.7
CC/C(=N\Nc1ccc([N+](=O)[O-])cc1[N+](=O)[O-])c1ccc(O)cc1,18.4*,0.1,4.2,4.9,-2.0
COc1ccc(NC(=O)c2ccccc2F)cc1Cl,30.1*,-0.2,-3.4,-1.3,-5.3
COc1ccc(-c2cc(C(=O)N3CCN(S(=O)(=O)c4ccccc4)CC3)[nH]n2)cc1,14.8*,0.2,-4.2,3.0,-2.1
Cc1cccc2cc3c(N)c(C(=O)Nc4ccc(N5CCOCC5)cc4)sc3nc12,13.6*,0.0,0.5,18.0,-2.1
COc1ccc(NC(=O)Cn2nnc(-c3ccccc3NS(=O)(=O)c3ccccc3)n2)cc1,17.4*,2.3,/,20.8,/
CC1(c2ccc(Cl)cc2)NC(=O)N(CC(=O)N2CCCC2)C1=O (configuration not stated),11.2*,-0.1,-4.7,-7.0,-6.3
COC(=O)/C(=C\C=C\c1ccccc1)NC(=O)c1ccccc1,-2.1,-0.2,9.3,1.0,0.7
CC(C)(C)C(=O)Cn1c(=N)n(Cc2ccccc2)c2ccccc21,0.8,-0.1,0.2,9.7,3.9
COc1cccc(NC(=O)CSc2nnc(NC(=O)C3CC3)s2)c1,31.0*,-0.1,1.0,-3.7,0.4
COc1ccccc1CNC(=O)COC(=O)C1CCN(c2ccc(C(F)(F)F)cn2)CC1,-6.7,-0.1,-5.2,20.3,-5.8
Cc1ccc2c(c1)N(CCC(=O)NCc1cccs1)C(=O)C(C)O2 (configuration not stated),-0.3,-0.1,7.8,-6.0,2.7
O=C(c1ccc2c3c(cccc13)CC2)C1CCCN(Cc2ccncc2)C1 (configuration not stated),-0.9,0.4,-157.2,-1.8,-46.0
O=C(CCl)N(C/C=C/c1ccccc1)c1ccc2c(c1)OCCO2,0.0,-0.1,-1.3,11.8,-2.5
CCN1CCN(C2=C(NS(=O)(=O)c3ccccc3)C(=O)c3ccccc3C2=O)CC1,2.0,1.8,-3.8,0.4,1.9
COc1ccc(-c2csc(NC(=O)CN3C(=O)CCC3=O)n2)c(OC)c1,17.9*,0.1,-2.0,-3.4,-1.1
CCN(CC)c1ccc(/C=N/NC(=O)c2cccc(S(=O)(=O)Nc3ccccc3OC)c2)c(O)c1,13.8*,1.1,-3.8,21.1,7.3
COc1ccc(NC(=O)CN2CCC(C)CC2)c([N+](=O)[O-])c1,1.9,-0.3,0.9,5.8,-1.7
CCc1cccc(CC)c1NC(=O)C1CSC2(C)CCC(=O)N12 (configuration not stated),0.8,0.1,5.7,-9.0,1.6
COc1cc(C(=O)Nc2nc(-c3cccs3)cs2)cc(OC)c1OC,-4.5,-0.6,0.3,29.0,2.8
Cc1ccc(S(=O)(=O)N/N=C/c2ccc(O)cc2O)cc1[N+](=O)[O-],-0.2,-0.1,-7.2,-1.2,-6.0
COc1ccc(OC)c(S(=O)(=O)N2CCC(C(=O)NCCc3ccc(OC)c(OC)c3)CC2)c1,10.9*,-0.2,4.0,-7.3,-1.8
O=C(CSc1nnc2ccccn12)Nc1cccc(S(=O)(=O)N2CCOCC2)c1,10.2*,-0.1,-1.1,-12.8,2.9
SMILES,NR3A LBD binder,aDG glyco up,ADAM10 inh,FAS-TE inh,ADAM17 inh
COc1ccccc1OC(C)C(=O)O (configuration not stated),12.7*,-0.1,1.6,-7.8,-4.5
CN1CCN(C2=C(Cl)C(=O)c3ccccc3C2=O)CC1,1.9,1.8,-11.1,23.3,-4.3
Cc1c(C(=O)Nc2ccc3c(c2)OCCO3)sc2nc(-c3ccccc3)cn12,27.1*,2.2,8.6,23.5,-3.4
CNC(=O)CSc1ncnc2c1cnn2-c1ccccc1,-1.2,-0.1,5.3,-7.3,-3.0
C/C(=N\O)C(=O)NCCN1CCCCC1,-1.1,-0.2,-2.6,-7.5,-5.2
COC(=O)Nc1nc(-c2ccccc2)c(C(=O)c2ccccc2)s1,1.6,-0.4,7.0,7.6,-1.7
O=C(Nc1ccc(NC(=O)c2cccnc2Cl)cc1)c1cccc(Cl)c1,21.9*,0.4,10.3,1.1,-3.9
CCOCCc1nnc(NC(=O)CN2C(=O)c3ccccc3C2=O)s1,-0.1,-0.1,-0.3,-8.3,-3.7
COc1ccccc1NC(=O)c1ccc(C)c(S(=O)(=O)N2CCCCC2)c1,1.8,-0.1,14.4,19.3,6.8
O=C(Nc1ccc(-c2nc3ccccc3o2)cc1)c1ccc(N2C(=O)C3C4C=CC(C4)C3C2=O)cc1 (configuration not stated),18.4*,-0.2,-92.0,-5.3,-36.4
Cc1ccccc1NS(=O)(=O)c1ccc(C(=O)NCC(c2ccccc2)N(C)C)cc1 (configuration not stated),-1.0,-0.2,-11.7,-5.5,-3.3
O=C(NCC(c1ccco1)N1CCCC1)c1cccc(S(=O)(=O)N2CCCCC2)c1 (configuration not stated),/,0.1,-3.2,-3.1,-2.0
CC(=O)Nc1ccc2[nH]c(C)c(CC=C(Cl)Cl)c(=O)c2c1,4.4,-0.2,-42.4,-2.9,-8.9
CN(C)S(=O)(=O)c1ccc(NC(=O)c2ccc3ncsc3c2)cc1,16.8*,/,/,/,/
O=C(CCCOc1ccc(Cl)cc1Cl)N1CCCc2ccccc21,0.9,0.0,13.3,22.0,4.8
CC(=O)Nc1sc(N/N=C\c2cccc(Cl)c2)nc1-c1cccs1,13.8*,0.0,0.6,-9.8,6.2
CCCCS(=O)(=O)CC(COc1ccccc1)OC(=O)c1ccccc1 (configuration not stated),13.6*,-0.1,-2.7,16.8,-0.4
Cc1ccc(NC(=O)c2ccc(NS(=O)(=O)/C=C/c3ccccc3)cc2)nc1,17.8*,0.1,16.1,5.8,6.3
COc1ccc(NC(=O)Nc2ccc3c(c2)N(C)C(=O)CS3)cc1Cl,27.1*,0.3,-1.4,9.8,5.0
O=C(Nc1ccc(-c2nc3cccnc3s2)cc1)c1ccco1,11.5*,0.0,i,-0.1,-213.7
c1ccc(CSc2ccc(-c3cccs3)nn2)nc1,0.7,0.0,-12.8,1.7,-5.0
O=C(COc1ccc(-c2nnco2)cc1)N1CCN(S(=O)(=O)c2ccccc2)CC1,0.3,-0.1,-12.9,-2.4,-6.0
CCCC(C(=O)NCc1ccc(OC)cc1)N(Cc1ccco1)C(=O)c1snc(C(N)=O)c1N (configuration not stated),14.2*,0.3,-109.5,5.3,-45.0
O=C(NCCc1c[nH]c2ccccc12)c1ccc(-n2cnnn2)cc1,13.1*,-0.2,2.7,4.5,-1.0
COc1ccccc1CNC(=O)C(NS(=O)(=O)c1cccc2nsnc12)C(C)C (configuration not stated),1.1,0.0,-2.1,-1.6,-3.4
CCOc1cc(-c2sc(Nc3cc(C)ccc3OC)n[n+]2-c2ccccc2)ccc1OC,12.9*,0.0,4.7,-146.1,-0.8
CN(C)c1ccc(NC(=O)Nc2csc3ccccc23)cc1,18.1*,-0.2,11.4,9.4,4.8
O=C(Nc1ccc(NC(=S)NC(=O)c2ccccc2Cl)cc1)c1cccc(Cl)c1,18.3*,1.0,-133.6,-1.6,-1.2
CCc1ccc(S(=O)(=O)Nc2cc(SCC(=O)O)c(O)c3ccccc23)cc1,1.5,8.1*,-17.1,0.4,-12.1
O=C(NC(=S)NC1CCCCC1)c1ccccc1[N+](=O)[O-],17.8*,-0.2,3.3,12.5,-5.6

# High-throughput results (PubChem BioAssay)
